Measurements reported in PubChem BioAssay (NCI).
This is part of a sample that, as a whole, favours compounds with a hit. Of some 83,000 tested, about 20% had one in any assay.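 Negative percent growth values reflect cell death: -40 means 40% of the cells present at the start died, and -100 means all died.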 Calls of active or inactive are those of the source. The calls were made as follows: active = growth percent below 10; inactive = the rest. *1 amine or outer side, *2 acyl side, *3 side chain or, on linkers, in order; H or OH if unused. Where a SMILES comes first, the peptide text is derived from it. Bridges are numbered along the chain shown (N, C = ends). Roman numbers before positions name the chains, in order. [ ]: non-standard residue; d: D form. The star is where a group is joined. Actinocin(1to9) = Cc1c2oc3c(C)ccc(C(=O)[*:2])c3nc-2c(C(=O)[*:1])c(N)c1=O; X5 = CCC(=O)CC1CC(C)CC(C(=O)[*:2])N1[*:1]; NMeV = CN[CH](C(=O)O)C(C)C; X4 = CCCCCCCCC(C)C(=O)*; Aib = CC(C)(N)C(=O)O; X6 = CC(CN(C)CCO)N*; Sar = CNCC(=O)O

What was measured:
Test in all cases: NCI-60 one-dose screen, 48 h (100 = growth as untreated, 0 = no growth, -100 = all killed)
Settings in all cases: 10 µM unless noted
SR leukemia = test system: SR leukemia
OVCAR-8 ovarian = test system: OVCAR-8 ovarian
OVCAR-5 ovarian = test system: OVCAR-5 ovarian
OVCAR-4 ovarian = test system: OVCAR-4 ovarian
SK-OV-3 ovarian = test system: SK-OV-3 ovarian
IGROV1 ovarian = test system: IGROV1 ovarian
OVCAR-3 ovarian = test system: OVCAR-3 ovarian
NCI/ADR-RES ovarian = test system: NCI/ADR-RES ovarian
RPMI-8226 leukemia = test system: RPMI-8226 leukemia
HS 578T breast = test system: HS 578T breast

Measured: growth

CCC(=O)c1cc([N+](=O)[O-])c(Br)s1
inactive: OVCAR-8 ovarian 91.4% | OVCAR-5 ovarian 99% | OVCAR-4 ovarian 109% | SK-OV-3 ovarian 95.8% | IGROV1 ovarian 105% | OVCAR-3 ovarian 82.4% | NCI/ADR-RES ovarian 105%
active: SR leukemia -19.5%

N#CC1c2ccccc2C=CN1C(=O)CCCl (stereo not given)
active: SR leukemia 5.98%
inactive: RPMI-8226 leukemia 24.3% | OVCAR-5 ovarian 108% | OVCAR-4 ovarian 108% | SK-OV-3 ovarian 97.2% | IGROV1 ovarian 95.3% | OVCAR-3 ovarian 91.4% | HS 578T breast 104%

CC(C)=CCCC(C)C1=C(O)C(=O)C(C)=CC1=O (stereo not given)
inactive: OVCAR-5 ovarian 97.4% | SK-OV-3 ovarian 97.8% | HS 578T breast 94.4% | NCI/ADR-RES ovarian 95%
active: SR leukemia -12.4% | RPMI-8226 leukemia -34.2% | IGROV1 ovarian -75.7% | OVCAR-3 ovarian -12.5%

C/C=C/c1cc2c(c(=O)o1)C(=O)[C@@H](O)[C@H](C)O2
active: RPMI-8226 leukemia -45.7% | OVCAR-4 ovarian -12.6% | IGROV1 ovarian -46.9%
inactive: SR leukemia 11.9% | OVCAR-5 ovarian 87.5% | SK-OV-3 ovarian 109% | OVCAR-3 ovarian 47.5% | NCI/ADR-RES ovarian 86%

Cc1ccc2cccc(OC(=O)Nc3cccc(C(F)(F)F)c3)c2n1
inactive: SR leukemia 36.9% | OVCAR-8 ovarian 53.5% | OVCAR-5 ovarian 83.7% | OVCAR-4 ovarian 73% | SK-OV-3 ovarian 108% | IGROV1 ovarian 58.2% | OVCAR-3 ovarian 32.3% | HS 578T breast 100% | NCI/ADR-RES ovarian 58.9%

CCN(CC)CC(O)CNc1ccc(NCC2CO2)c2c1C(=O)c1ccccc1C2=O (stereo not given)
inactive: SK-OV-3 ovarian 22.5%
active: SR leukemia -4.42% | RPMI-8226 leukemia -40.8% | OVCAR-5 ovarian -4.14% | IGROV1 ovarian -59.1% | OVCAR-3 ovarian -1.52% | NCI/ADR-RES ovarian -1.62%

C[C@@]1(CO)[C@H](O)CC[C@@]2(C)[C@H]1CC[C@H]1C[C@@H]3C[C@@]12CC[C@@]3(O)COC(=O)CN
inactive: SR leukemia 18.9% | RPMI-8226 leukemia 43% | OVCAR-5 ovarian 24.7% | OVCAR-4 ovarian 87.9% | SK-OV-3 ovarian 74.8% | IGROV1 ovarian 33.5% | OVCAR-3 ovarian 70.9% | NCI/ADR-RES ovarian 11.1%

COc1ccc(/C=C2/C(=O)ON=C2C)cc1
inactive: SR leukemia 115% | RPMI-8226 leukemia 99.1% | OVCAR-8 ovarian 105% | OVCAR-4 ovarian 115% | SK-OV-3 ovarian 100% | IGROV1 ovarian 115% | OVCAR-3 ovarian 111% | HS 578T breast 102% | NCI/ADR-RES ovarian 115%

Nc1nc2ncc(CNc3ccc(C(=O)NC(CCC(=O)NC(CCC(=O)NC(CCC(=O)NC(CCC(=O)NC(CCC(=O)O)C(=O)O)C(=O)O)C(=O)O)C(=O)O)C(=O)O)cc3)nc2c(=O)[nH]1 (stereo not given)
inactive: RPMI-8226 leukemia 112% | OVCAR-8 ovarian 101% | OVCAR-5 ovarian 110% | OVCAR-4 ovarian 111% | SK-OV-3 ovarian 101% | IGROV1 ovarian 103% | OVCAR-3 ovarian 118%

Cn1ccc(=Nc2ccc(NC(=O)c3ccc(N=c4ccn(C)c5ccc([N+](=O)[O-])cc45)cc3)cc2)cc1
inactive: SR leukemia 107% | OVCAR-8 ovarian 69.3% | OVCAR-5 ovarian 87.9% | OVCAR-4 ovarian 59.4% | SK-OV-3 ovarian 91.4% | IGROV1 ovarian 64.8% | OVCAR-3 ovarian 79.5% | HS 578T breast 100% | NCI/ADR-RES ovarian 106%

Cc1ccc(/C=C2\CNC/C(=C\c3ccc(C)cc3)C2=O)cc1
active: SR leukemia -2.99% | RPMI-8226 leukemia -30.6% | OVCAR-5 ovarian -28.4% | OVCAR-4 ovarian 9.79% | IGROV1 ovarian -71.2% | OVCAR-3 ovarian -58.5%
inactive: SK-OV-3 ovarian 30.5%

O=C(/C=C/C(Cl)(Cl)Cl)Nc1ccc(Cl)cc1
inactive: SR leukemia 40.1% | RPMI-8226 leukemia 75.3% | OVCAR-5 ovarian 93.7% | OVCAR-4 ovarian 115% | SK-OV-3 ovarian 110% | OVCAR-3 ovarian 119% | HS 578T breast 105% | NCI/ADR-RES ovarian 95.5%
active: IGROV1 ovarian -76.5%

CCC(C)C(N)C(=O)NC(CC(N)=O)C(=O)NC(CC(C)C)C(=O)NC(CCCCN)C(=O)NC(C)C(=O)NC(CC(C)C)C(=O)NC(C)C(=O)NC(C)C(=O)NC(CC(C)C)C(=O)NC(C)C(=O)NC(CCCCN)C(=O)NC(CCCCN)C(=O)NC(C(=O)NC(CC(C)C)C(N)=O)C(C)CC (stereo not given)
inactive: SR leukemia 85.8% | RPMI-8226 leukemia 74.7% | OVCAR-5 ovarian 166% | OVCAR-4 ovarian 95.2% | SK-OV-3 ovarian 110% | IGROV1 ovarian 102% | OVCAR-3 ovarian 117% | NCI/ADR-RES ovarian 102%

[Cl-].[Rh+3].c1ccc(-c2ccnc3c2ccc2c(-c4ccccc4)ccnc23)cc1.c1ccc(-c2ccnc3c2ccc2c(-c4ccccc4)ccnc23)cc1.c1ccc(-c2ccnc3c2ccc2c(-c4ccccc4)ccnc23)cc1
active: OVCAR-5 ovarian -2.79%
inactive: SR leukemia 89.4% | RPMI-8226 leukemia 91.1% | OVCAR-4 ovarian 84.8% | SK-OV-3 ovarian 77.9% | IGROV1 ovarian 66.5% | OVCAR-3 ovarian 69.8% | NCI/ADR-RES ovarian 95.7%

CCCCCCCCC(C)C(=O)N1CCCC1C(=O)N1C(CC(=O)CC)CC(C)CC1C(=O)NC(C)C(=O)NC(C)(C)C(=O)NC(C)(C)C(=O)NC(C(=O)NC(C)C(=O)NC(C)(C)C(=O)NC(C)(C)C(=O)NC(C)CN(C)CCO)C(C)CC (stereo not given) (X4-P[X5]A[Aib][Aib]IA[Aib][Aib]-X6; configuration not given here)
active: SR leukemia -44.2% | RPMI-8226 leukemia -42.5% | OVCAR-5 ovarian -82.2% | OVCAR-4 ovarian -12.9% | SK-OV-3 ovarian -23.8% | IGROV1 ovarian -60.3% | OVCAR-3 ovarian -54.6% | NCI/ADR-RES ovarian -36.9%

Cc1cc(C(=O)c2ccc(Cl)cc2)ccc1O
inactive: RPMI-8226 leukemia 73.3% | OVCAR-8 ovarian 85.9% | OVCAR-5 ovarian 99% | OVCAR-4 ovarian 79.2% | SK-OV-3 ovarian 110% | IGROV1 ovarian 117% | OVCAR-3 ovarian 98.8% | HS 578T breast 116%

COc1c(C)c2c(c(O)c1C/C=C(\C)CCC(=O)O)C(=O)OC2
inactive: SR leukemia 14% | RPMI-8226 leukemia 57.8% | OVCAR-8 ovarian 11.9% | OVCAR-4 ovarian 44.5% | SK-OV-3 ovarian 45.2% | IGROV1 ovarian 12.9% | OVCAR-3 ovarian 34.4% | HS 578T breast 72% | NCI/ADR-RES ovarian 31.2%

COc1cc(/C=C/C(=O)CC(=O)/C=C/c2ccc(O)c(OC)c2)ccc1O
active: SR leukemia -5.89% | RPMI-8226 leukemia -30.3%
inactive: OVCAR-5 ovarian 61.1% | OVCAR-4 ovarian 65.8% | SK-OV-3 ovarian 75.3% | OVCAR-3 ovarian 37.3% | HS 578T breast 55.6% | NCI/ADR-RES ovarian 37.2%

CCC(C)C1NC(=O)C(NC(=O)c2c3nc4c(C(=O)NC5C(=O)NC(C(C)CC)C(=O)N6CCCC6C(=O)N(C)CC(=O)N(C)C(C(C)C)C(=O)OC5C)ccc(C)c4oc-3c(C)c(=O)c2N)C(C)OC(=O)C(C(C)C)N(C)C(=O)CN(C)C(=O)C2CCCN2C1=O (stereo not given) (I: TIP[Sar][NMeV] / II: TIP[Sar][NMeV]; ester I:1-I:C, II:1-II:C; linker I:N-II:N via Actinocin(1to9); configuration not given here)
inactive: SK-OV-3 ovarian 18.2%
active: SR leukemia 5.31% | RPMI-8226 leukemia -18.8% | OVCAR-5 ovarian -76.6% | OVCAR-4 ovarian -1.07% | IGROV1 ovarian -32.4% | OVCAR-3 ovarian 1.47% | NCI/ADR-RES ovarian -42.7%

O=C(c1ccc(O)c(Br)c1)c1ccc(O)c(Br)c1
inactive: RPMI-8226 leukemia 99.5% | OVCAR-8 ovarian 106% | OVCAR-5 ovarian 110% | OVCAR-4 ovarian 103% | SK-OV-3 ovarian 116% | IGROV1 ovarian 114% | OVCAR-3 ovarian 114% | HS 578T breast 113%

CCCCCCCCCCCC[N+]1(CCCCCCCCCCCC)CCCC(C)C1 (stereo not given)
active: RPMI-8226 leukemia -63.1% | OVCAR-8 ovarian -92.1% | OVCAR-5 ovarian -98.3% | OVCAR-4 ovarian -86.3% | SK-OV-3 ovarian -96.2% | OVCAR-3 ovarian -88.7% | HS 578T breast -40.8%
inactive: NCI/ADR-RES ovarian 19.6%

Cc1cc2nc(CC(=O)c3ccncc3)c(=O)[nH]c2cc1C
inactive: RPMI-8226 leukemia 103% | OVCAR-8 ovarian 102% | OVCAR-5 ovarian 97.2% | OVCAR-4 ovarian 93.8% | SK-OV-3 ovarian 104% | IGROV1 ovarian 105% | OVCAR-3 ovarian 112% | HS 578T breast 66.8% | NCI/ADR-RES ovarian 96.8%

CCCCCCCCC(=O)OCCCC(CCC(CCC1CCCO1)OC(=O)CCCCCCCC)OC(=O)CCCCCCCC (stereo not given)
inactive: RPMI-8226 leukemia 112% | OVCAR-8 ovarian 103% | OVCAR-5 ovarian 99.5% | OVCAR-4 ovarian 102% | SK-OV-3 ovarian 96.4% | IGROV1 ovarian 107% | OVCAR-3 ovarian 110% | HS 578T breast 97.1% | NCI/ADR-RES ovarian 103%

Cc1nn(CCO)c(C)c1N=[N+]([O-])c1c(C)nn(CCO)c1C
active: RPMI-8226 leukemia -35% | OVCAR-3 ovarian -88.1%
inactive: OVCAR-8 ovarian 79% | OVCAR-5 ovarian 83.6% | OVCAR-4 ovarian 13.7% | SK-OV-3 ovarian 115% | NCI/ADR-RES ovarian 96.1%

COc1ccc(NC(=O)/C(=C/N2C(=O)/C(=C/c3ccc(OC)c(OC)c3)NC2=S)C(C)=O)cc1
inactive: RPMI-8226 leukemia 76.6% | OVCAR-8 ovarian 80.8% | OVCAR-5 ovarian 99.3% | OVCAR-4 ovarian 85.1% | SK-OV-3 ovarian 55.9% | IGROV1 ovarian 74.7% | OVCAR-3 ovarian 79% | HS 578T breast 40.7% | NCI/ADR-RES ovarian 77.6%

Nc1cccc2cccc([N+](=O)[O-])c12
inactive: RPMI-8226 leukemia 98.5% | OVCAR-8 ovarian 108% | OVCAR-5 ovarian 113% | OVCAR-4 ovarian 94.8% | SK-OV-3 ovarian 103% | IGROV1 ovarian 118% | OVCAR-3 ovarian 124% | HS 578T breast 103% | NCI/ADR-RES ovarian 103%

NC(=S)N/N=C\c1nccc2c(N)cccc12
inactive: RPMI-8226 leukemia 15.5% | OVCAR-8 ovarian 15.8% | OVCAR-5 ovarian 48% | OVCAR-4 ovarian 40.7% | SK-OV-3 ovarian 16.6% | IGROV1 ovarian 10.9% | OVCAR-3 ovarian 42.6% | HS 578T breast 57.6% | NCI/ADR-RES ovarian 10.8%

CCN1/C(=C/C(C)=C/c2sc3ccc4ccccc4c3[n+]2CC)Sc2ccc3ccccc3c21
active: RPMI-8226 leukemia -58.1% | OVCAR-8 ovarian -68.7% | OVCAR-5 ovarian -91.7% | OVCAR-4 ovarian -76.9% | SK-OV-3 ovarian -99% | IGROV1 ovarian -88.4% | OVCAR-3 ovarian -94.5% | NCI/ADR-RES ovarian -19.3%
